Reference: PubChem BioAssay AID1159580 (chemical genetic matrix, 2015)
Out of some 5,500 compounds screened, about 2,000 (36%) were called active. About 18% were inconclusive and are not listed. No stated cut-off is given here; in the data, active means normalized growth mostly below about 0.91 (no sharp cut-off); inconclusive means no clear call, values can overlap the other calls; inactive means mostly above about 0.92. This is one part of the list.

Assay: chemical genetic growth profiling, strain panel (AID 1159580);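 further: tested at 20 µM; growth read once vehicle control cultures reached saturation at 30 °C; 1 = growth at the plate median or of vehicle wells; lower values mean less growth of the strain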
Settings: growth OD

Measured: normalized growth

CCC1(CC)C(=O)C=CNC1=O
inactive: S. cerevisiae deletion strains, locus YJR066W, strain TOR1, active compounds read low 0.961 | S. cerevisiae deletion strains, locus YKL009W, strain mrt4, active compounds read low 1 | S. cerevisiae deletion strains, locus YKL068W, active compounds read low 1 | S. cerevisiae deletion strains, locus YKL085W, strain MDH1 (second series), active compounds read low 1 | S. cerevisiae deletion strains, locus YKL085W, strain MDH1, active compounds read low 1 | S. cerevisiae deletion strains, locus YKL160W, strain elf1, active compounds read low 0.992 | S. cerevisiae deletion strains, locus YKL190W, strain CNB1, active compounds read low 1 | S. cerevisiae deletion strains, locus YKR001C, strain vps1, active compounds read low 0.983 | S. cerevisiae deletion strains, locus YKR026C, strain gcn3, active compounds read low 0.97 | S. cerevisiae deletion strains, locus YKR091W, strain srl3, active compounds read low 1 | S. cerevisiae deletion strains, locus YLL001W, strain dnm1, active compounds read low 0.985 | S. cerevisiae deletion strains, locus YLL026W, active compounds read low 0.99 | S. cerevisiae deletion strains, locus YLL041C, strain sdh2, active compounds read low 0.985 | S. cerevisiae deletion strains, locus YLR027C, strain aat2, active compounds read low 0.996 | S. cerevisiae deletion strains, locus YLR039C, strain RIC1, active compounds read low 1.01 | S. cerevisiae deletion strains, locus YLR058C, strain SHM2, active compounds read low 1.01 | S. cerevisiae deletion strains, locus YLR102C, strain apc9, active compounds read low 1.01 | S. cerevisiae deletion strains, locus YLR113W, strain HOG1, active compounds read low 0.988 | S. cerevisiae deletion strains, locus YLR221C, strain rsa3, active compounds read low 1.01 | S. cerevisiae deletion strains, locus YLR258W, strain gsy2, active compounds read low 1.01 | S. cerevisiae deletion strains, locus YLR262C, strain YPT6 (second series), active compounds read low 1.02 | S. cerevisiae deletion strains, locus YLR262C, strain YPT6, active compounds read low 1.01 | S. cerevisiae deletion strains, locus YLR268W, strain sec22, active compounds read low 1.01 | S. cerevisiae deletion strains, locus YLR320W, strain mms22, active compounds read low 1.02 | S. cerevisiae deletion strains, locus YLR330W, strain CHS5, active compounds read low 1.01 | S. cerevisiae deletion strains, locus YLR342W, strain FKS1 (second series), active compounds read low 1.06 | S. cerevisiae deletion strains, locus YLR342W, strain FKS1, active compounds read low 1.01 | S. cerevisiae deletion strains, locus YLR357W, strain rsc2, active compounds read low 1 | S. cerevisiae deletion strains, locus YLR370C, strain arc18, active compounds read low 0.997 | S. cerevisiae deletion strains, locus YLR371W, strain rom2, active compounds read low 1.01 | S. cerevisiae deletion strains, locus YLR384C, strain iki3, active compounds read low 0.995 | S. cerevisiae deletion strains, locus YLR418C, strain cdc73, active compounds read low 1.02 | S. cerevisiae deletion strains, locus YML016C, strain PPZ1, active compounds read low 1 | S. cerevisiae deletion strains, locus YML032C, strain rad52, active compounds read low 0.997 | S. cerevisiae deletion strains, locus YML120C, strain ndi1, active compounds read low 0.994 | S. cerevisiae deletion strains, locus YML124C, strain tub3, active compounds read low 1.01 | S. cerevisiae deletion strains, locus YMR058W, strain fet3, active compounds read low 0.989 | S. cerevisiae deletion strains, locus YMR078C, strain ctf18, active compounds read low 1.01 | S. cerevisiae deletion strains, locus YMR125W, strain sto1, active compounds read low 0.973 | S. cerevisiae deletion strains, locus YMR129W, active compounds read low 0.991 | S. cerevisiae deletion strains, locus YMR205C, strain PFK2, active compounds read low 1.05 | S. cerevisiae deletion strains, locus YMR223W, strain ubp8, active compounds read low 1.02 | S. cerevisiae deletion strains, locus YMR231W, strain pep5, active compounds read low 0.998 | S. cerevisiae deletion strains, locus YMR263W, strain SAP30, active compounds read low 0.995 | S. cerevisiae deletion strains, locus YMR307W, strain GAS1, active compounds read low 1.01 | S. cerevisiae deletion strains, locus YNL067W, strain RPL9B, active compounds read low 0.981 | S. cerevisiae deletion strains, locus YNL071W, strain lat1, active compounds read low 0.994 | S. cerevisiae deletion strains, locus YNL128W, strain TEP1, active compounds read low 1.03 | S. cerevisiae deletion strains, locus YNL183C, strain NPR1, active compounds read low 0.958 | S. cerevisiae deletion strains, locus YNL209W, strain ssb2, active compounds read low 1 | S. cerevisiae deletion strains, locus YNL233W, strain BNI4, active compounds read low 0.978 | S. cerevisiae deletion strains, locus YNL248C, strain rpa49, active compounds read low 0.96 | S. cerevisiae deletion strains, locus YNL250W, strain rad50, active compounds read low 1.02 | S. cerevisiae deletion strains, locus YNL271C, strain bni1, active compounds read low 1.01 | S. cerevisiae deletion strains, locus YNL298W, strain CLA4, active compounds read low 1 | S. cerevisiae deletion strains, locus YNL307C, strain MCK1, active compounds read low 1.02 | S. cerevisiae deletion strains, locus YNL322C, strain KRE1 (second series), active compounds read low 0.992 | S. cerevisiae deletion strains, locus YNL322C, strain KRE1, active compounds read low 0.999 | S. cerevisiae deletion strains, locus YNR049C, strain mso1, active compounds read low 0.994 | S. cerevisiae deletion strains, locus YNR052C, strain pop2, active compounds read low 1.01 | S. cerevisiae deletion strains, locus YOL006C, strain TOP1, active compounds read low 0.966 | S. cerevisiae deletion strains, locus YOL012C, strain htz1 0.962 | S. cerevisiae deletion strains, locus YOL147C, strain pex11, active compounds read low 1.01 | S. cerevisiae deletion strains, locus YOR001W, strain rrp6, active compounds read low 0.971 | S. cerevisiae deletion strains, locus YOR061W, strain CKA2, active compounds read low 1.01 | S. cerevisiae deletion strains, locus YOR069W, strain VPS5, active compounds read low 1.01 | S. cerevisiae deletion strains, locus YOR070C, strain gyp1, active compounds read low 1 | S. cerevisiae deletion strains, locus YOR080W, strain dia2, active compounds read low 0.999 | S. cerevisiae deletion strains, locus YOR083W, strain WHI5, active compounds read low 0.984 | S. cerevisiae deletion strains, locus YOR106W, strain vam3, active compounds read low 1.01 | S. cerevisiae deletion strains, locus YOR136W, strain idh2, active compounds read low 0.994 | S. cerevisiae deletion strains, locus YOR144C, strain elg1, active compounds read low 1 | S. cerevisiae deletion strains, locus YOR184W, strain ser1, active compounds read low 1.02 | S. cerevisiae deletion strains, locus YOR231W, strain MKK1, active compounds read low 0.98 | S. cerevisiae deletion strains, locus YOR265W, strain rbl2, active compounds read low 0.996 | S. cerevisiae deletion strains, locus YOR270C, strain vph1, active compounds read low 0.994 | S. cerevisiae deletion strains, locus YOR290C, strain snf2, active compounds read low 0.965 | S. cerevisiae deletion strains, locus YOR316C, strain cot1, active compounds read low 1.01 | S. cerevisiae deletion strains, locus YPL051W, strain arl3, active compounds read low 0.985 | S. cerevisiae deletion strains, locus YPL078C, strain atp4, active compounds read low 0.968 | S. cerevisiae deletion strains, locus YPL106C, strain sse1, active compounds read low 1 | S. cerevisiae deletion strains, locus YPL240C, strain hsp82, active compounds read low 1.02 | S. cerevisiae deletion strains, locus YPL256C, strain CLN2, active compounds read low 1.01 | S. cerevisiae deletion strains, locus YPR119W, strain clb2, active compounds read low 1 | S. cerevisiae deletion strains, locus YPR141C, strain kar3, active compounds read low 1 | S. cerevisiae deletion strains, locus YPR163C, strain tif3, active compounds read low 1.01 | S. cerevisiae deletion strains, locus YPR167C, strain met16, active compounds read low 1.01 | S. cerevisiae deletion strains, strain wtn01, active compounds read low 1.02 | S. cerevisiae strains, strain wild type, active compounds read low 0.996
